Data: the supplement of paper PMC6897291

System: RIVA
Test: growth inhibition by drug plus 177Lu-lilotomab satetraxetan (1 - RLU/untreated control) (fraction); higher = stronger inhibition
Details: 177Lu-lilotomab satetraxetan 0.5 ug/ml
Description: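 RIVA (RI-1) ABC-DLBCL cells were pretreated or not for 18 h with 0.5 ug/ml 177Lu-lilotomab satetraxetan (600 MBq/mg), washed and seeded (3000 cells/well) on 384-well plates pre-printed with the Selleck Cambridge Cancer Compound library. Viability was read by RealTime-Glo luminescence on days 3-6 after seeding. Effect = 1 - RLU/mean RLU of the 48 untreated no-drug control wells per plate; Bliss score = (M-E)/(1-Fa).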

Compound | growth inhibition by drug plus 177Lu-lilotomab satetraxetan (10 nM, time (day): 3) | growth inhibition by drug plus 177Lu-lilotomab satetraxetan (10 nM, time (day): 4) | growth inhibition by drug plus 177Lu-lilotomab satetraxetan (10 nM, time (day): 5) | growth inhibition by drug plus 177Lu-lilotomab satetraxetan (10 nM, time (day): 6) | growth inhibition by drug plus 177Lu-lilotomab satetraxetan (100 nM, time (day): 3) | growth inhibition by drug plus 177Lu-lilotomab satetraxetan (100 nM, time (day): 4) | growth inhibition by drug plus 177Lu-lilotomab satetraxetan (100 nM, time (day): 5) | growth inhibition by drug plus 177Lu-lilotomab satetraxetan (100 nM, time (day): 6)
Cc1ccc(-c2cc(C(F)(F)F)nn2-c2ccc(S(N)(=O)=O)cc2)cc1 [Celecoxib] | 0.337 | 0.477 | 0.505 | 0.512 | 0.373 | 0.448 | 0.453 | 0.425
CN1CCN(c2ccc3nc(-c4c(N)c5c(F)cccc5[nH]c4=O)[nH]c3c2)CC1 [Dovitinib (TKI-258)] | 0.421 | 0.501 | 0.522 | 0.53 | 0.358 | 0.399 | 0.413 | 0.411
CCOc1ccc(Cc2cc([C@@H]3O[C@H](CO)[C@@H](O)[C@H](O)[C@H]3O)ccc2Cl)cc1 [Dapagliflozin] | 0.595 | 0.635 | 0.644 | 0.658 | 0.517 | 0.574 | 0.572 | 0.572
CNCc1ccc(-c2[nH]c3cc(F)cc4c3c2CCNC4=O)cc1 | 0.384 | 0.514 | 0.55 | 0.578 | 0.507 | 0.54 | 0.574 | 0.57
CCN(CC)CCOc1ccc(Nc2ncc3cc(-c4c(Cl)cccc4Cl)c(=O)n(C)c3n2)cc1 | 0.458 | 0.527 | 0.536 | 0.546 | 0.495 | 0.473 | 0.405 | 0.287
